# From PubChem BioAssay (NCI)
# “And” between values parts separate entries of the source, which are not always exact repeats. Equal values may be shown once. The panel holds about 83,000 compounds, 20% with a hit somewhere; the sample as a whole holds those more often.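 Treatment: one concentration, 48 hours, 96-well format. Scoring: percent growth, with anything below 10 considered active.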 The source made the active and inactive calls.
# How the values were obtained:
# Experiment in all cases: NCI-60 one-dose screen, 48 h (100 = growth as untreated, 0 = no growth, -100 = all killed)
# Conditions in all cases: 10 µM unless noted
# SR leukemia = test system: SR leukemia
# OVCAR-8 ovarian = test system: OVCAR-8 ovarian
# OVCAR-5 ovarian = test system: OVCAR-5 ovarian
# OVCAR-4 ovarian = test system: OVCAR-4 ovarian
# SK-OV-3 ovarian = test system: SK-OV-3 ovarian
# IGROV1 ovarian = test system: IGROV1 ovarian
# OVCAR-3 ovarian = test system: OVCAR-3 ovarian
# HS 578T breast = test system: HS 578T breast
# NCI/ADR-RES ovarian = test system: NCI/ADR-RES ovarian
# T-47D breast = test system: T-47D breast
# BT-549 breast = test system: BT-549 breast
# MDA-MB-435 melanoma = test system: MDA-MB-435 melanoma
# SW-620 colon = test system: SW-620 colon
# MCF7 breast = test system: MCF7 breast
# HCT-116 colon = test system: HCT-116 colon
# HCC-2998 colon = test system: HCC-2998 colon
# KM12 colon = test system: KM12 colon
# RPMI-8226 leukemia = test system: RPMI-8226 leukemia
SMILES,growth (SR leukemia),growth (OVCAR-8 ovarian),growth (OVCAR-5 ovarian),growth (OVCAR-4 ovarian),growth (SK-OV-3 ovarian),growth (IGROV1 ovarian),growth (OVCAR-3 ovarian),growth (HS 578T breast),growth (NCI/ADR-RES ovarian),growth (T-47D breast),growth (BT-549 breast),growth (MDA-MB-435 melanoma),growth (SW-620 colon),growth (MCF7 breast),growth (HCT-116 colon),growth (HCC-2998 colon),growth (KM12 colon),growth (RPMI-8226 leukemia)
CCOc1ccc(/C=C\C(=O)O)cc1,81.6% (inactive),98.7% (inactive),117% (inactive),108% (inactive),139% (inactive),101% (inactive),117% (inactive),112% (inactive),110% (inactive),122% (inactive),125% (inactive),107% (inactive),101% (inactive),95.2% (inactive),119% (inactive),109% (inactive),106% (inactive),–
COc1ccc(CCN=Cc2ccc(Cl)cc2)cc1OC,98.5% (inactive),104% (inactive),119% (inactive),110% (inactive),112% (inactive),–,115% (inactive),106% (inactive),106% (inactive),97% (inactive),107% (inactive),113% (inactive),102% (inactive),–,104% (inactive),105% (inactive),102% (inactive),–
CCN(CC)C(CC(=O)c1ccccc1)C(=O)c1ccccc1 (stereo unspecified),29% (inactive),96.6% (inactive),113% (inactive),93.3% (inactive),114% (inactive),110% (inactive),92.5% (inactive),113% (inactive),101% (inactive),–,102% (inactive),99.2% (inactive),-7.93% (active),53.2% (inactive),92% (inactive),108% (inactive),109% (inactive),–
Cc1cc(=NO)cc(C)n1O,72.5% (inactive),111% (inactive),117% (inactive),106% (inactive),104% (inactive),114% (inactive),104% (inactive),103% (inactive),114% (inactive),94.4% (inactive),82.8% (inactive),106% (inactive),100% (inactive),87.6% (inactive),97.3% (inactive),120% (inactive),110% (inactive),–
CC1=CC(=O)c2cccc(NC3=NCCO3)c21,91.6% (inactive),102% (inactive),95.2% (inactive),95.1% (inactive),103% (inactive),104% (inactive),106% (inactive),103% (inactive),97.5% (inactive),90.3% (inactive),101% (inactive),98.4% (inactive),95.2% (inactive),98.6% (inactive),97.9% (inactive),104% (inactive),97.7% (inactive),–
CCn1c2ccc(N(C)C)cc2c2cc(N(C)C)ccc21,94% (inactive),97.3% (inactive),99.6% (inactive),24.9% (inactive),94.8% (inactive),107% (inactive),5.93% (active),107% (inactive),98.5% (inactive),88.2% (inactive),–,111% (inactive),96.2% (inactive),86.4% (inactive),101% (inactive),99.2% (inactive),92.8% (inactive),–
CCC(=O)Oc1ccc(OCc2ccccc2)cc1,80.9% (inactive) and 97.4% (inactive),87.7% (inactive) and 69.1% (inactive),113% (inactive) and 119% (inactive),–,105% (inactive) and 101% (inactive),92.8% (inactive) and 82% (inactive),95% (inactive) and 104% (inactive),98.3% (inactive) and 97.3% (inactive),66.6% (inactive) and 65% (inactive),113% (inactive) and 89.5% (inactive),73.4% (inactive),96.9% (inactive) and 82.1% (inactive),90.2% (inactive) and 79.7% (inactive),91.4% (inactive) and 88.5% (inactive),99.7% (inactive) and 102% (inactive),84.4% (inactive) and 87.7% (inactive),86.5% (inactive) and 89.6% (inactive),89.6% (inactive) and 90.6% (inactive)
Cc1cc(O)c(C(C)C)cc1N=O,110% (inactive),102% (inactive) and 92.1% (inactive),101% (inactive) and 108% (inactive),109% (inactive) and 111% (inactive),96.4% (inactive) and 105% (inactive),124% (inactive) and 112% (inactive),109% (inactive) and 88.8% (inactive),104% (inactive) and 114% (inactive),98.7% (inactive) and 106% (inactive),82.5% (inactive) and 90.9% (inactive),114% (inactive) and 95.9% (inactive),99.5% (inactive) and 117% (inactive),123% (inactive) and 104% (inactive),90.8% (inactive) and 94.9% (inactive),94.4% (inactive) and 93.8% (inactive),98.1% (inactive) and 102% (inactive),109% (inactive) and 110% (inactive),–
NNc1ncnc2cccc(Cl)c12,108% (inactive),95.2% (inactive),97.5% (inactive),114% (inactive),94.4% (inactive),102% (inactive),119% (inactive),98.4% (inactive),102% (inactive),90.6% (inactive),112% (inactive),115% (inactive),104% (inactive),96.6% (inactive),98.1% (inactive),104% (inactive),106% (inactive),–
CN(C)CC(CN(C)C)C(O)c1ccccc1 (stereo unspecified),111% (inactive),104% (inactive),106% (inactive),102% (inactive),103% (inactive),106% (inactive),115% (inactive),108% (inactive),100% (inactive),95.2% (inactive),–,112% (inactive),111% (inactive),98.5% (inactive),101% (inactive),111% (inactive),102% (inactive),–
CCN(CC)CCO/N=C1\CC(c2ccc(OC)c(OC)c2)Oc2ccccc21 (stereo unspecified),98.5% (inactive),102% (inactive),95.4% (inactive),96.5% (inactive),96.5% (inactive),–,111% (inactive),90.3% (inactive),89.6% (inactive),89.4% (inactive),94% (inactive),100% (inactive),90.3% (inactive),89.4% (inactive),84.1% (inactive),109% (inactive),103% (inactive),–
Cc1c(Cl)cc(Cl)c(N)c1Cl,117% (inactive),104% (inactive),107% (inactive),108% (inactive),101% (inactive),114% (inactive),112% (inactive),95.3% (inactive),105% (inactive),104% (inactive),112% (inactive),104% (inactive),101% (inactive),98.6% (inactive),103% (inactive),113% (inactive),114% (inactive),–
N#Cc1ccc(/C=C/C(=O)c2ccccc2)cc1,-63.9% (active),98.9% (inactive) and 98.8% (inactive),108% (inactive) and 91.1% (inactive),95.2% (inactive) and 103% (inactive),123% (inactive) and 106% (inactive),–,55.4% (inactive) and 75.5% (inactive),128% (inactive) and 102% (inactive),111% (inactive) and 95.8% (inactive),–,98% (inactive) and 96.5% (inactive),84.4% (inactive) and 95.2% (inactive),19.1% (inactive) and 1.04% (active),3.73% (active) and 34.9% (inactive),-97.4% (active) and -60.8% (active),110% (inactive) and 7.47% (active),-47.9% (active) and 15.7% (inactive),–
Cn1c(N)c(N=O)c(=O)n(C)c1=O,92.4% (inactive) and 91.7% (inactive),96.8% (inactive) and 104% (inactive),111% (inactive) and 104% (inactive),111% (inactive) and 103% (inactive),111% (inactive) and 118% (inactive),105% (inactive),109% (inactive) and 90.7% (inactive),112% (inactive) and 94.4% (inactive),97.6% (inactive),–,111% (inactive) and 96.8% (inactive),109% (inactive) and 102% (inactive),106% (inactive) and 101% (inactive),98.1% (inactive) and 99.5% (inactive),102% (inactive) and 90.8% (inactive),106% (inactive),106% (inactive) and 94.8% (inactive),–
COC(=O)CCOc1ccccc1,99.5% (inactive),91.1% (inactive),113% (inactive),92.8% (inactive),106% (inactive),68.9% (inactive),97% (inactive),195% (inactive),108% (inactive),103% (inactive),91.7% (inactive),109% (inactive),107% (inactive),89.3% (inactive),103% (inactive),91% (inactive),102% (inactive),–
